# According to PubChem BioAssay (NCATS):
# Values joined by “and” are separate entries in the source; they are usually repeats but may differ in a detail not shown here. Equal entries are not always repeated. Unmarked numbers belong to inactive results. Results filed as inconclusive are left out. A call without a number means that no potency is given here. Active and inactive are the calls of the source. Unless noted, calls follow the shape of the dose curve; as a rule, active = well fitted curve in the direction sought with a large enough effect; inconclusive = small, poorly fitted or top-dose-only effect, or another doubt; inactive = no such curve, though single readings can be large; an effect the other way counts as inactive or inconclusive.
# What was measured:
# [1] = system: WaGa; experiment: qHTS assay to identify novel small-molecules to repurpose for Merkel cell carcinoma treatment (AID 1296009); details: MCC and control cell lines, CellTiter-Glo viability, 72 h; series mostly up to 46 µM; also: nearly all actives have a fitted effect of over 60% in size
# Summary of the method: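 CellTiter-Glo luminescence after 72 hr compound exposure at 37 degree celsius gave cell viability. Libraries NPC and MIPE were run as 8- and 11-point dose responses; RLUs normalized to DMSO (negative) and no-cell (cytotoxicity) controls.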
# [2] = system: C33A; experiment: Primary qHTS to identify gynecologic anti-cancer compounds using libraries of approved drugs and bioactive compounds (AID 1345084); details: Gynecologic cancer cell panel viability, ATPlite luminescence, 48 h; series mostly up to 57.5 µM; also: nearly all actives have a fitted effect of over 55% in size
# Summary of the method: (§1)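 Cytotoxicity screen measuring ATP content by luciferase luminescence. Each compound is applied at five concentrations for 48 h at 37 C with 5% CO2.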
# [3] = system: CAOV3; experiment: as above; details: Gynecologic cancer cell panel viability, ATPlite luminescence, 48 h; series mostly up to 57.5 µM
# Summary of the method: as §1
# [4] = system: CASKI; experiment: as above; details: Gynecologic cancer cell panel viability, ATPlite luminescence, 48 h; series mostly up to 57.5 µM
# Summary of the method: as §1
# [5] = system: Es-2; experiment: as above; details: Gynecologic cancer cell panel viability, ATPlite luminescence, 48 h; series mostly up to 57.5 µM
# Summary of the method: as §1
# [6] = system: HeLa; experiment: as above; details: Gynecologic cancer cell panel viability, ATPlite luminescence, 48 h; series mostly up to 57.5 µM
# Summary of the method: as §1
# [7] = system: Hek293T; experiment: as above; details: Gynecologic cancer cell panel viability, ATPlite luminescence, 48 h, control line for the selectivity index; series mostly up to 57.5 µM
# Summary of the method: as §1
# [8] = system: JEG-3; experiment: as above; details: Gynecologic cancer cell panel viability, ATPlite luminescence, 48 h; series mostly up to 57.5 µM
# Summary of the method: as §1
# [9] = system: OV90; experiment: as above; details: Gynecologic cancer cell panel viability, ATPlite luminescence, 48 h; series mostly up to 57.5 µM
# Summary of the method: as §1
# [10] = system: PA-1; experiment: as above; details: Gynecologic cancer cell panel viability, ATPlite luminescence, 48 h; series mostly up to 57.5 µM
# Summary of the method: as §1
# [11] = system: SKOV3; experiment: as above; details: Gynecologic cancer cell panel viability, ATPlite luminescence, 48 h; series mostly up to 57.5 µM
# Summary of the method: as §1
# [12] = system: Tov-21-G; experiment: as above; details: Gynecologic cancer cell panel viability, ATPlite luminescence, 48 h; series mostly up to 57.5 µM
# Summary of the method: as §1
# [13] = system: Tov112D; experiment: as above; details: Gynecologic cancer cell panel viability, ATPlite luminescence, 48 h; series mostly up to 57.5 µM
# Summary of the method: as §1
# [14] = Drug repurposing screens with cells derived from glioblastoma tumor samples (AID 1345199); details: GBM patient neurospheres viability, ATP luminescence, 48 h; also: nearly all actives have a fitted effect of over 40% in size; also: potency is read from the fitted curve at half-maximal effect
# Summary of the method: (§2)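 Primary testing used CD133+ neurospheres from four GBM patients, seven concentrations, 48 h exposure and ATP-based viability; confirmation added three slower-growing patient lines.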
# [15] = system: astro; experiment: as above; details: viability, ATP luminescence, 48 h; series mostly up to 45.9 µM
# Summary of the method: as §2
# [16] = qHTS assay for small molecule activators of the human pregnane X receptor (PXR) signaling pathway (AID 720659; call rule not given here)
# [17] = at 45.9 µM (top of the series), tumour line B
# [18] = at 45.9 µM (top of the series), tumour line D
# [19] = at 46 µM (top of the series), tumour line A
# [20] = at 46.1 µM (top of the series), tumour line C
compound,measurement,setting,value
O=C1OC(OC(=O)c2cccnc2Nc2cccc(C(F)(F)F)c2)c2ccccc21 (configuration not stated),Potency,[1],inactive
same,Potency,[2],inactive
same,Potency,[3],inactive
same,Potency,[4],inactive
same,Potency,[5],inactive
same,Potency,[6],inactive
same,Potency,[7],inactive
same,Potency,[8],inactive
same,Potency,[9],inactive
same,Potency,[10],inactive
same,Potency,[11],inactive
same,Potency,[12],inactive
same,Potency,[13],inactive
same,"activity, negative = cell killing",[14]; [17],-18.8%
same,"activity, negative = cell killing",[14]; [18],3.71%
C[C@@H]1CN(c2c(F)c(F)c3c(=O)c(C(=O)O)cn(C4CC4)c3c2F)C[C@H](C)N1,Potency,[1],inactive
same,Potency,[2],inactive
same,Potency,[3],inactive
same,Potency,[4],inactive
same,Potency,[5],inactive
same,Potency,[6],inactive
same,Potency,[7],inactive
same,Potency,[8],inactive
same,Potency,[9],inactive
same,Potency,[10],inactive
same,Potency,[11],inactive
same,Potency,[12],inactive
same,Potency,[13],inactive
same,"activity, negative = cell killing",[14]; [17],-1.06%
same,"activity, negative = cell killing",[14]; [18],-13.8%
same,"activity, negative = cell killing",[14]; [19],-28.8%
same,"activity, negative = cell killing",[14]; [20],26.5%
same,Potency,[15],inactive
O=C(O)CC(O)C(=O)O (configuration not stated),Potency,[1],inactive
same,Potency,[2],inactive
same,Potency,[3],inactive
same,Potency,[4],inactive
same,Potency,[5],inactive
same,Potency,[6],inactive
same,Potency,[7],inactive
same,Potency,[8],inactive
same,Potency,[9],inactive
same,Potency,[10],inactive
same,Potency,[11],inactive
same,Potency,[12],inactive
same,Potency,[13],inactive
same,"activity, negative = cell killing",[14]; [17],-10.7%
same,"activity, negative = cell killing",[14]; [18],-4.49%
same,"activity, negative = cell killing",[14]; [19],-24.7%
same,"activity, negative = cell killing",[14]; [20],-13.6%
same,Potency,[15],inactive
CCN(CC)CCOC(=O)C1(C2CCCCC2)CCCCC1,Potency,[1],inactive
same,Potency,[2],inactive
same,Potency,[3],inactive
same,Potency,[4],inactive
same,Potency,[5],inactive
same,Potency,[6],inactive
same,Potency,[7],inactive
same,Potency,[8],inactive
same,Potency,[9],inactive
same,Potency,[10],inactive
same,Potency,[11],inactive
same,Potency,[12],inactive
same,Potency,[13],inactive
CCCOC(=O)c1ccccc1,Potency,[1],inactive
same,Potency,[2],inactive
same,Potency,[3],inactive
same,Potency,[4],inactive
same,Potency,[5],inactive
same,Potency,[6],inactive
same,Potency,[7],inactive
same,Potency,[8],inactive
same,Potency,[9],inactive
same,Potency,[10],inactive
same,Potency,[11],inactive
same,Potency,[12],inactive
same,Potency,[13],inactive
same,"activity, negative = cell killing",[14]; [17],-11.5%
same,"activity, negative = cell killing",[14]; [18],1.56%
same,"activity, negative = cell killing",[14]; [19],-26.7%
same,"activity, negative = cell killing",[14]; [20],-15.4%
same,Potency,[15],inactive
CC(C)(C)C(=O)C(Oc1ccc(Cl)cc1)n1ccnc1 (configuration not stated),Potency,[1],inactive
same,Potency,[2],inactive
same,Potency,[3],inactive
same,Potency,[4],inactive
same,Potency,[5],inactive
same,Potency,[6],inactive
same,Potency,[7],inactive
same,Potency,[8],inactive
same,Potency,[9],inactive
same,Potency,[10],inactive
same,Potency,[11],inactive
same,Potency,[12],inactive
same,Potency,[13],inactive
same,"activity, negative = cell killing",[14]; [17],-7.03%
same,"activity, negative = cell killing",[14]; [18],-26.6%
same,"activity, negative = cell killing",[14]; [20],-0.0869%
same,Potency,[14]; tumour line A,12.6 µM (active)
same,Potency,[15],inactive
Cc1ncc(COP(=O)(O)O)c(C=O)c1O,Potency,[1],inactive
same,Potency,[2],inactive
same,Potency,[3],inactive
same,Potency,[4],inactive
same,Potency,[5],inactive
same,Potency,[6],inactive
same,Potency,[7],inactive
same,Potency,[8],inactive
same,Potency,[9],inactive
same,Potency,[10],inactive
same,Potency,[11],inactive
same,Potency,[12],inactive
same,Potency,[13],inactive
same,"activity, negative = cell killing",[14]; [17],-4.54%
same,"activity, negative = cell killing",[14]; [18],0.448%
same,"activity, negative = cell killing",[14]; [19],-18.9%
same,"activity, negative = cell killing",[14]; [20],13%
same,Potency,[15],inactive
COc1ccccc1O,Potency,[1],inactive
same,Potency,[2],inactive
same,Potency,[3],inactive
same,Potency,[4],inactive
same,Potency,[5],inactive
same,Potency,[6],inactive
same,Potency,[7],inactive
same,Potency,[8],inactive
same,Potency,[9],inactive
same,Potency,[10],inactive
same,Potency,[11],inactive
same,Potency,[12],inactive
same,Potency,[13],inactive
same,"activity, negative = cell killing",[14]; [17],-3.97%
same,"activity, negative = cell killing",[14]; [18],4.42%
same,"activity, negative = cell killing",[14]; [19],-31.4%
same,"activity, negative = cell killing",[14]; [20],30.9%
same,"activity, negative = cell killing","[14]; at 91.6 µM (top of the series), tumour line B",-1.8%
same,"activity, negative = cell killing","[14]; at 91.6 µM (top of the series), tumour line D",-26.1%
same,"activity, negative = cell killing","[14]; at 99.2 µM (top of the series), tumour line C",-15%
same,Potency,[15],inactive
same,outcome,[16],inactive
O=c1[nH]c(=O)c2[nH]c(=O)[nH]c2[nH]1,"activity change, negative = cytotoxicity",[1],-8.78% [at 9.22 µM]
same,"activity change, negative = cytotoxicity",[2],-3.59% [at 11.6 µM]
same,"activity change, negative = cytotoxicity",[3],6.78% [at 11.6 µM]
same,"activity change, negative = cytotoxicity",[4],-0.141% [at 11.6 µM]
same,"activity change, negative = cytotoxicity",[5],-0.66% [at 11.6 µM]
same,"activity change, negative = cytotoxicity",[6],4.95% [at 11.6 µM]
same,"activity change, negative = cytotoxicity",[7],6.53% [at 11.6 µM]
same,"activity change, negative = cytotoxicity",[8],3.26% [at 11.6 µM]
same,"activity change, negative = cytotoxicity",[9],21.7% [at 11.6 µM]
same,"activity change, negative = cytotoxicity",[10],8.45% [at 11.6 µM]
same,"activity change, negative = cytotoxicity",[11],-14.3% [at 11.6 µM]
same,"activity change, negative = cytotoxicity",[12],19.2% [at 11.6 µM]
same,"activity change, negative = cytotoxicity",[13],-0.835% [at 11.6 µM]
same,"activity, negative = cell killing",[14]; [17],-17.6% and -20.9%
same,"activity, negative = cell killing",[14]; [18],16.7% and -10.4%
same,"activity, negative = cell killing",[14]; [19],-18.4% and -8.7%
same,"activity, negative = cell killing",[14]; [20],-21% and -10.6%
same,Potency,[15],inactive
C[C@@H](O)[C@H](N)C(=O)O,Potency,[1],inactive
same,Potency,[2],inactive
same,Potency,[3],inactive
same,Potency,[4],inactive
same,Potency,[5],inactive
same,Potency,[6],inactive
same,Potency,[7],inactive
same,Potency,[8],inactive
same,Potency,[9],inactive
same,Potency,[10],inactive
same,Potency,[11],inactive
same,Potency,[12],inactive
same,Potency,[13],inactive
same,"activity, negative = cell killing",[14]; [17],-15.7%
same,"activity, negative = cell killing",[14]; [18],-16.8%
same,"activity, negative = cell killing",[14]; [19],-29.7%
same,"activity, negative = cell killing",[14]; [20],2.15%
same,Potency,[15],inactive
O=c1[nH]cnc2c1ncn2[C@@H]1O[C@H](CO)[C@@H](O)[C@H]1O,Potency,[1],inactive
same,Potency,[2],inactive
same,Potency,[3],inactive
same,Potency,[4],inactive
same,Potency,[5],inactive
same,Potency,[6],inactive
same,Potency,[7],inactive
same,Potency,[8],inactive
same,Potency,[9],inactive
same,Potency,[10],inactive
same,Potency,[11],inactive
same,Potency,[12],inactive
same,Potency,[13],inactive
same,"activity, negative = cell killing",[14]; [17],9.46%
same,"activity, negative = cell killing",[14]; [18],-5.06%
same,"activity, negative = cell killing",[14]; [19],7.03%
same,"activity, negative = cell killing",[14]; [20],2.71%
same,Potency,[15],inactive
O=C(Oc1ccccc1C(=O)O)c1ccccc1O,Potency,[1],inactive
same,Potency,[2],inactive
same,Potency,[3],inactive
same,Potency,[4],inactive
same,Potency,[5],inactive
same,Potency,[6],inactive
same,Potency,[7],inactive
same,Potency,[8],inactive
same,Potency,[9],inactive
same,Potency,[10],inactive
same,Potency,[11],inactive
same,Potency,[12],inactive
same,Potency,[13],inactive
same,"activity, negative = cell killing",[14]; [17],-6.94%
same,"activity, negative = cell killing",[14]; [18],-16.8%
same,"activity, negative = cell killing",[14]; [19],-11.8%
same,"activity, negative = cell killing",[14]; [20],0.529%
same,Potency,[15],inactive
